# Measured values taken from the supplement of paper PMC10127200.
# Where a name gives a salt, the structure may show the parent alone.
# Columns and labels:
# Experiment in all cases: Euclidean distance of Cell Painting phenotypic profile (signed KS, 77 features) to DMSO centroid (dimensionless distance); 5 or 10 uM (library dependent); higher = stronger phenotypic change vs DMSO (phenoactivity)
# Details in all cases: 48 h
# 786-O = test system: 786-O
# Procedure, shortened: (§1)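 Phenoactivity is computed as Euclidean distance to the median vehicle profile. The profiles, drawn from 77 Harmony features scored as signed Kolmogorov-Smirnov statistics versus same-plate vehicle wells, were corrected for plate position, correlation-weighted and replicate-averaged at the top dose. Stained cells were imaged confocally at 20X (9 fields/well) after 48 h with library compounds at 10 or 5 uM, 0.1% DMSO final, in five cancer lines and a healthy fibroblast line.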
# A549 = test system: A549
# Procedure, shortened: as §1
# DU145 = test system: DU145
# Procedure, shortened: as §1
# FB = test system: FB
# Procedure, shortened: as §1
# HEPG2 = test system: HEPG2
# Procedure, shortened: as §1
# OVCAR4 = test system: OVCAR4
# Procedure, shortened: as §1
SMILES,Euclidean distance (786-O),Euclidean distance (A549),Euclidean distance (DU145),Euclidean distance (FB),Euclidean distance (HEPG2),Euclidean distance (OVCAR4)
O=C(Nc1cccc(Nc2ncc(Br)c(NCCc3cnc[nH]3)n2)c1)N1CCCC1,2.94,3.51,3.14,3.05,2.43,3.33
CCN1/C(=C/C(C)=O)Sc2ccc(OC)cc21,0.422,0.711,1.03,0.64,1.98,0.872
CCOC(=O)[C@@H](N)Cc1ccc(-c2cc(O[C@H](c3ccc(Cl)cc3-n3ccc(C)n3)C(F)(F)F)nc(N)n2)cc1 [Telotristat Etiprate (LX 1606 Hippurate)],3.69,1.52,2.43,2.23,1.13,1.3
CCC1=C(C)CN(C(=O)NCCc2ccc(S(=O)(=O)NC(=O)N[C@H]3CC[C@H](C)CC3)cc2)C1=O [Glimepiride],1.39,0.608,0.621,0.992,0.508,0.801
COc1ccc2c(c1)c(CC(=O)N1CCOCC1)c(C)n2C(=O)c1ccc(Cl)cc1,0.785,0.772,0.859,0.741,0.95,0.74
CCN(CC)CCCC(C)Nc1c2ccc(Cl)cc2nc2ccc(OC)cc12 (stereo unspecified) [Quinacrine Dihydrochloride Dihydrate],4.25,5.06,4.71,6.12,4.78,4.71
Nc1ccccc1NC(=O)c1ccc(CNc2nccc(-c3cccnc3)n2)cc1 [Mocetinostat (MGCD0103)],3.18,3.33,2.95,3.48,3.36,3.38
CCN1CCN(C(=O)N[C@@H](C(=O)N[C@@H]2C(=O)N3C(C(=O)O)=C(CSc4nnnn4C)CS[C@H]23)c2ccc(O)cc2)C(=O)C1=O [Cefoperazone],1.77,0.776,0.917,1.45,0.854,1.24
Cc1cc(C)nc(NS(=O)(=O)c2ccc(NC(=S)NC(=O)COc3ccc(Br)cc3Cl)cc2)n1,0.465,0.727,0.713,0.857,2.1,0.759
Cn1c(=O)cc(N2CCC[C@@H](N)C2)n(Cc2cc(F)ccc2C#N)c1=O [Trelagliptin],0.94,0.495,0.985,0.998,0.668,0.953
CN(C)CCC=C1c2ccccc2C=Cc2ccccc21 [Cyclobenzaprine HCl],1.1,1.26,1.14,1.88,1.52,1.16
CC1(C)S[C@@H]2[C@H](NC(=O)C(c3ccccc3)S(=O)(=O)O)C(=O)N2[C@H]1C(=O)O (stereo partly specified) [Sulbenicillin Sodium],0.75,0.447,1.14,1.28,0.601,1.09
N[C@@H](CSCCCO)C(=O)O [Fudosteine],1.5,1.77,0.71,1.34,0.516,1.3
O=C(O)CCCC[C@@H]1SC[C@@H]2NC(=O)N[C@@H]21 [Biotin (Vitamin B7)],0.776,0.871,0.982,0.902,0.533,1.23
OCC1OC(OC2OC(CO)C(O)C(O)C2O)C(O)C(O)C1O [D-(+)-Trehalose Anhydrous],1.42,1.05,1.04,1.26,0.946,0.855
COc1ccc(CC(C)(C)NC[C@H](O)c2cc(O)cc3c2OCC(=O)N3)cc1 [Olodaterol hydrochloride],1.07,0.364,1.21,1.12,0.379,1.1
Cn1cncc1[C@@](N)(c1ccc(Cl)cc1)c1ccc2c(c1)c(-c1cccc(Cl)c1)cc(=O)n2C [Tipifarnib],2.23,2.94,2.5,2.31,1.91,2.15
Cn1cc(C(=O)[C@@H]2CCc3[nH]cnc3C2)c2ccccc21 [Ramosetron Hydrochloride],1.07,0.965,0.791,1.34,0.731,1.41
O=C(Nc1ccccc1)N1CCN(c2nc(-c3ccccc3)ns2)CC1,0.718,0.932,0.9,1.03,1.34,1.08
C[C@]12CC[C@@H]3c4ccc(O)cc4CC[C@H]3[C@@H]1CC[C@@H]2O [Estradiol],1.17,0.515,2.36,1.1,0.515,1.04
Nc1nc(Cl)nc2c1ncn2[C@@H]1O[C@H](CO)[C@@H](O)[C@@H]1F [Clofarabine],3.26,2.36,2.96,3.41,3.02,3.09
CC(CN(C)C)CN1c2ccccc2Sc2ccccc21 (stereo unspecified) [Alimemazine Tartrate],1.33,1.55,1.73,2.43,2.13,1.33
O=C(COc1cccc2c(=O)[nH]ccc12)c1ccccc1,1.49,1.09,0.747,0.832,0.68,0.6

SMILES,Euclidean distance (786-O),Euclidean distance (A549),Euclidean distance (DU145),Euclidean distance (FB),Euclidean distance (HEPG2),Euclidean distance (OVCAR4)
C=CCNC1=C2C[C@@H](C)C[C@H](OC)[C@H](O)[C@@H](C)/C=C(\C)[C@H](OC(N)=O)[C@@H](OC)/C=C\C=C(/C)C(=O)NC(=CC1=O)C2=O,2.85,2.95,4.51,3.47,3.86,2.72
O=C1OC(CN2CCOCC2)CN1/N=C/c1ccc([N+](=O)[O-])o1 (stereo unspecified) [Furaltadone HCl],0.929,1.35,1.24,1.24,0.808,2.22
CC(C)C[C@H](NC(=O)[C@@H](COC(C)(C)C)NC(=O)[C@H](Cc1ccc(O)cc1)NC(=O)[C@H](CO)NC(=O)[C@H](Cc1c[nH]c2ccccc12)NC(=O)[C@H](Cc1cnc[nH]1)NC(=O)[C@@H]1CCC(=O)N1)C(=O)N[C@@H](CCCNC(=N)N)C(=O)N1CCC[C@H]1C(=O)NNC(N)=O [Goserelin Acetate],1.49,0.535,2.39,0.568,0.784,1.07
Cn1cnc2c(F)c(Nc3ccc(Br)cc3Cl)c(C(=O)NOCCO)cc21 [Selumetinib (AZD6244)],2.23,2.67,2.91,2.95,1.72,2.19
NCCOB(c1ccccc1)c1ccccc1 [2-Aminoethyl Diphenylborinate (2-APB)],1.61,0.835,1,0.968,0.822,1.13
CO[C@H]1/C=C\C=C(/C)C(=O)NC2=CC(=O)C(NCCN(C)C)=C(C[C@@H](C)C[C@H](OC)[C@H](O)[C@@H](C)/C=C(\C)[C@@H]1OC(N)=O)C2=O,2.76,2.89,4.03,3.32,3.56,2.71
O=C(O[C@@H]1C[C@@H]2C[C@H]3C[C@H](C1)N2CC3=O)c1c[nH]c2ccccc12 [Dolasetron Mesylate],1.12,0.793,0.963,1.17,0.558,1.22
O=C(CCCN1CCN(c2ccccn2)CC1)c1ccc(F)cc1 [Azaperone],0.919,0.568,0.729,0.828,0.758,1.09
O=C(O)c1ccccc1O [Salicylic acid],0.877,0.32,0.898,0.648,0.308,1.08
CC(C)NNC(=O)c1ccncc1 [Iproniazid],1.02,0.606,0.811,1.08,0.379,1.18
Nc1ncnc2c1c(-c1cccc(OCc3ccccc3)c1)cn2C1CC(CN2CCCC2)C1 (stereo unspecified),2.84,3.18,2.28,3.95,3.36,1.87
C[C@H](Oc1cc(-c2cnn(C3CCNCC3)c2)cnc1N)c1c(Cl)ccc(F)c1Cl [(S)-crizotinib],3.79,3.26,2.55,4.85,3.67,2.78
CN[C@@H]1[C@H](O)[C@H](NC)[C@H]2O[C@@]3(O)C(=O)C[C@@H](C)O[C@H]3O[C@@H]2[C@H]1O [Spectinomycin HCl],0.726,0.814,1.28,1.21,0.977,1.02
O=C(c1c(F)ccc(NS(=O)(=O)N2CC[C@@H](F)C2)c1F)c1c[nH]c2ncc(-c3cnc(C4CC4)nc3)cc12,1.42,1.86,2.02,2.6,1.2,1.44
Cc1c(F)cccc1NC(=O)Nc1ccc(Cl)c(S(=O)(=O)[C@H]2CCCNC2)c1O,1.18,0.479,0.758,1.15,0.926,1.49
N#CCC1(n2cc(-c3ncnc4[nH]ccc34)cn2)CN(C2CCN(C(=O)c3ccnc(C(F)(F)F)c3F)CC2)C1,1.27,1.05,1.46,1.34,0.742,1.05
Nc1ccn([C@@H]2O[C@H](CO)[C@@H](O)[C@@H]2O)c(=O)n1 [Cytarabine hydrochloride],3.21,3.25,2.45,2.97,2.73,3.43
COc1c(C)c2c(c(O)c1C/C=C(\C)CCC(=O)O)C(=O)OC2 [Mycophenolic acid],2.65,3.38,1.88,3.04,2.74,3.28
COC[C@H]1C[C@@H](c2nc(-c3ccc4c(c3)COc3cc5c(ccc6nc([C@@H]7CC[C@H](C)N7C(=O)[C@@H](NC(=O)OC)C(C)C)[nH]c65)cc3-4)c[nH]2)N(C(=O)[C@H](NC(=O)OC)c2ccccc2)C1 [Velpatasvir],1.14,1.43,1.28,2.05,1.32,1.1
Cc1coc2c1C(=O)C(=O)c1c-2ccc2c1CCCC2(C)C [Tanshinone IIA],1.26,2.73,0.982,1.04,1.54,1.36
O=P(O)(O)OC(Cn1cncn1)(Cn1cncn1)c1ccc(F)cc1F [Fosfluconazole],1.39,0.635,1.39,0.872,0.852,1.23
C[C@@H](c1ncncc1F)[C@](O)(Cn1cncn1)c1ccc(F)cc1F [Voriconazole],1.9,1.17,0.9,1.01,0.988,1.25
Cc1ccc(S(=O)(=O)/C=C/C#N)cc1,1.7,1.37,1.36,3.14,2.05,2.5
